About 37,000 (12%) of roughly 300,000 compounds were called active. Rule as the data show it: active = max response mostly above about 13% (no sharp cut-off); inactive = mostly below about 14%. The sample as a whole holds a higher share of actives than the screen did.
assay: Cycloheximide Counterscreen for Small Molecule Inhibitors of Shiga Toxin; settings: cell reporter, cycloheximide protein synthesis inhibition counterscreen; hits give high values; also: read at 38.3 µM for the half of the compounds with a filed dose; 0% is about no effect

Compound | max response
O=C(OCc1nnc(-c2ccccc2)o1)c1ccc2c(c1)C(=O)N(CCc1ccccc1)C2=O | -1.64% (inactive)
Cc1ccc(CNC(=O)[C@@H](NC(=O)Cc2ccccc2)C(C)C)cc1 | 3.51% (inactive)
O=C(Nc1cccc(Cl)c1)Nc1nnc(-c2ccccc2)o1 | -4.47% (inactive)
Cn1c(SCC(=O)N2CCOCC2)nnc1-c1ccc(NC(=O)c2ccccc2F)cc1 | -4.11% (inactive)
CC(C)CNC(=O)c1cc(-c2ccc(Br)cc2)on1 | 36% (active)
O=C(CC1CCCCC1)NCc1ccco1 | -1.2% (inactive)
O=C(O)CCS(=O)(=O)c1ccc(-c2ccccc2)cc1 | -1.33% (inactive)
CCOCC(=O)Nc1sc2c(c1C(=O)OCC)CCCC2 | -2.31% (inactive)
COc1cc2nc(CN(C)Cc3ccc(F)cc3)[nH]c(=O)c2cc1OC | -2.34% (inactive)
O=C(O)Cn1c(Cc2ccccc2)nc2ccccc21 | 1.69% (inactive)
CCOc1ccc(OCC)c(-c2c(=O)n(OCc3ccc(Cl)cc3)c3ccccc3[n+]2[O-])c1 | -2.89% (inactive)
C=CCn1c(=NC(=O)c2ccc(S(=O)(=O)N3CCCC3)cc2)sc2cc(NC(C)=O)ccc21 | -4.67% (inactive)
Cc1cc(C)c(C#N)c(SCc2ccccc2C(=O)O)n1 | -3.7% (inactive)
CCSc1nnc(NC(=O)Cc2ccccc2OC)s1 | 7.43% (inactive)
CCOC(=O)CSc1nnc(NC(=O)C2CC(=O)N(c3ccc(F)cc3)C2)s1 (stereo unspecified) | 4.08% (inactive)
O=C(NCCN1CCOCC1)c1ccc(/C=C2\Sc3ccccc3N(Cc3ccc(F)cc3)C2=O)cc1 | 11.1% (inactive)
COc1cccc(-n2c(=S)sc3c(=O)n(-c4ccccc4C)c(SCC(=O)O)nc32)c1 | -1.2% (inactive)
O=C(CSc1nnc(CNC(=O)c2ccc(F)cc2)o1)Nc1ccc2c(c1)OCO2 | -1.02% (inactive)
COc1cccc(S(=O)(=O)NCc2ccc(C(=O)NCc3ccccn3)cc2)c1 | 1.45% (inactive)
O=C(NCC1CCCO1)c1ccc2ccccc2n1 (stereo unspecified) | 29.9% (active)
Cc1c(NC(=S)NCc2ccc(F)cc2)cccc1[N+](=O)[O-] | -2.87% (inactive)
O=S(=O)(c1cnccc1N1CCN(/N=C/c2ccc(Br)cc2)CC1)N1CCCCC1 | -0.626% (inactive)
COc1ccccc1C(=O)NC(=S)Nc1ccccc1N1CCCCC1 | 18.9% (active)
CCNS(=O)(=O)c1ccc(NC(=O)Nc2cccc(OC)c2)cc1 | 10.4% (inactive)

Compound | max response
COc1ccc(C(=O)NCc2nnc(SCCOc3ccccc3)n2C)cc1 | -1.69% (inactive)
CSc1ncccc1C(=O)Nc1ccc(C)cn1 | 9.66% (active)
CC1CCN(C2=NC(=O)/C(=C/c3ccc(O)cc3)S2)CC1 | 31.9% (active)
COC(=O)c1cc(C(=O)NC(C)C2CC3CCC2C3)cc([N+](=O)[O-])c1 (stereo unspecified) | -12.3% (inactive)
CCn1c2ccccc2c2cc(NC(=O)Nc3ccc([N+](=O)[O-])cc3C)ccc21 | 1.99% (inactive)
COc1ccccc1N(CC(=O)N/N=C(\C)c1ccccc1O)S(=O)(=O)c1ccc(C)cc1 | -1.67% (inactive)
COc1cc(NC(=S)NCCSc2ccc(C)cc2)cc(OC)c1 | 2.45% (inactive)
COc1cc(NS(=O)(=O)c2ccc(NC(=S)NC(=O)c3ccc(Br)cc3)cc2)ncn1 | 0.589% (inactive)
S=C(Nc1ccc2c(c1)OCO2)N1CCCC1 | 25.6% (active)
COc1ccc(NC(=O)c2ccco2)cc1NC(=O)c1ccc(C#N)cc1F | 1.08% (inactive)
COc1ccc(-c2oc3ncn(Cc4ccco4)c(=N)c3c2-c2ccc(OC)cc2)cc1 | -1.11% (inactive)
Cc1ccc(S(=O)(=O)NC(=O)Nc2nc(-c3ccc(F)c(F)c3)cs2)cc1 | 19.2% (active)
C=CCn1c(SCC(=O)NCCCO)nc2sc3c(c2c1=O)CCC3 | -2.04% (inactive)
COc1ccc2nc(/N=C(\N)NC(=O)Nc3ccccc3)nc(C)c2c1 | 21.4% (active)
O=C(CSCc1ccccc1)N1CCc2ccccc21 | 50.5% (active)
O=C(O)c1ccccc1-c1ccccc1C(=O)NCc1cccnc1 | -0.956% (inactive)
CCOc1ccc(NC(=O)Nc2cc(C)ccc2OC)cc1 | 25.4% (active)
Cc1ccc(NS(=O)(=O)c2ccc(-c3ccc(=O)[nH]n3)o2)c(C)c1 | -1.58% (inactive)
Cc1ccc(S(=O)(=O)Nc2nc(C)cc(N/N=C/c3ccc(O)cc3)n2)cc1 | -2.44% (inactive)
CC(=O)Nc1ccc(CC#N)cc1 | -2.61% (inactive)
CCOCCCn1c(SCC(=O)Nc2cc(OC)ccc2OC)nc2ccccc2c1=O | -2.84% (inactive)
S=C(NCc1ccco1)NCc1ccccc1Cl | -2.41% (inactive)
CS(=O)(=O)N1CCc2cc(C(=O)Nc3ccccc3Br)ccc21 | 30.9% (active)
COc1ccc(OCc2n[nH]c(=S)n2N)cc1 | 5.41% (inactive)

Compound | max response
CS(=O)(=O)N1CCN(CC(=O)NC2CCCC2)CC1 | 2.24% (inactive)
O=C(Nc1nnc(CCOCCOCCc2nnc(NC(=O)c3ccco3)s2)s1)c1ccco1 | -1.29% (inactive)
O=C(CCN1C(=O)c2ccccc2C1=O)NCCCn1ccnc1 | 4.07% (inactive)
COCCNc1cc(-c2ccccc2)nc2cc(-c3cccc(F)c3)nn12 | -0.87% (inactive)
COCCn1c(=NC(=O)c2ccccc2[N+](=O)[O-])sc2cc(S(C)(=O)=O)ccc21 | 25.9% (active)
Cc1ccc(C(=O)CSc2nnc(Cn3nnc4ccccc43)n2C)cc1 | -0.925% (inactive)
Fc1ccc(/C=N/Nc2nc(-c3cccnc3)nc3ccccc23)cc1 | 46.2% (active)
Cc1nc2c(c(=O)n1Cc1ccco1)c1nc3ccccc3nc1n2Cc1ccccc1 | -2.66% (inactive)
CN(c1ccc(C(=O)N2CCc3ccccc3C2)cc1)S(C)(=O)=O | 18.8% (inactive)
COC(=O)CSc1nc(C)c2ccc(OC)cc2n1 | 42.7% (active)
COc1ccc(NC(=O)c2cnc(NS(=O)(=O)c3ccccc3)nc2)cc1 | -2.55% (inactive)
Cc1ccccc1NCC(=O)N/N=C\c1ccc([N+](=O)[O-])s1 | 25.2% (inactive)
Cc1ccc(NC(=O)NC2CCCCC2)cc1S(=O)(=O)N1CCOCC1 | -2.12% (inactive)
Cc1ccc2[nH]c(=O)c(CC(=O)O)c(-c3ccccc3)c2c1 | -1.3% (inactive)
O=S(=O)(c1cccc2nonc12)N1CCN(c2cccc(Cl)c2)CC1 | 0.53% (inactive)
Cc1csc(NC(=O)CSc2nnc(-c3cccnc3)o2)n1 | -7.35% (inactive)
COc1ccc(CCNc2nc(-c3cccc(NC(C)=O)c3)cs2)cc1OC | 10.5% (inactive)
COc1cccc(N(CC(=O)NC2CCCCCC2)S(=O)(=O)c2ccccc2)c1 | 1.89% (inactive)
Cc1cccc(C)c1OCC(=O)NC(Cc1c[nH]c2ccccc12)C(=O)O (stereo unspecified) | -0.482% (inactive)
Cc1ccc(S(=O)(=O)N2CCC(Oc3ccc(-n4cnnn4)cc3)CC2)cc1 | -4.88% (inactive)
Cc1cccc(-n2nc3c(c2NC(=O)c2cc4ccccc4o2)CS(=O)(=O)C3)c1 | -5.35% (inactive)
Cc1scc(C(=O)NNC(=S)NCc2ccccc2)c1C | -0.644% (inactive)
CCOC(=O)c1c(N)nn(C(=O)c2ccccc2)c1-c1ccccc1 | -1.7% (inactive)
O=C(Nc1ccc(O)cc1)c1ccc(NC(=O)c2ccco2)cc1 | 31.9% (active)

Compound | max response
C=CCNC(=O)c1ccc(C)c(Br)c1 | 5.91% (inactive)
COc1ccc(C(C(=O)NC(C)(C)C)N(Cc2ccc(F)cc2)C(=O)CCC(=O)Nc2cc(C)on2)cc1 (stereo unspecified) | -0.261% (inactive)
CCOC(=O)c1cc2ccccc2n1CC(=O)c1ccccc1 | 1.26% (inactive)
O=C(Nc1ccccc1C(=O)N1CCCCCC1)c1ccccc1Cl | -3.34% (inactive)
COc1ccccc1NC1=NC(c2ccc(Cl)cc2)N=C(N)N1 (stereo unspecified) | 2.63% (inactive)
CCN(CC)CCN1C(=O)C(=O)/C(=C(/O)c2ccccc2)C1c1ccccc1F (stereo unspecified) | -1.86% (inactive)
CC(NC(=O)c1ccccc1C(=O)O)c1ccc(-n2ccnc2)cc1 (stereo unspecified) | -1.67% (inactive)
Cc1ccc(CCCOC(=O)C[N+]2(C)CCCC2)cc1 | -2.71% (inactive)
CCCc1cc(C(=O)Nc2ccc(Cl)cn2)cs1 | 30.5% (active)
O=C(OCC(=O)N1CCCC1)c1ccco1 | 10.1% (inactive)
COc1ccc(/C=N/NC(=O)c2ccc(Cl)cc2)cc1COC(C)=O | 1.21% (inactive)
Nc1ccc(N=Nc2ccccc2Cl)c(N)n1 | 25.9% (active)
Cc1noc(C)c1CCC(=O)N1CCCC(CO)(Cc2ccccc2)C1 (stereo unspecified) | 30.9% (active)
Cc1ccc(N(Cc2ccccc2O)C(=O)c2ccccc2F)cc1 | -1.08% (inactive)
CC(=O)N/C(=C/c1ccc(OC(F)F)cc1)C(=O)O | 1.24% (inactive)
CCn1cc(C(=O)NCCC(=O)NCCO)c(=O)c2cc3c(cc21)OCO3 | -3.2% (inactive)
CCN(CC)S(=O)(=O)c1ccc(NC(=O)c2cnc(C)cn2)cc1 | 0.654% (inactive)
Cc1c(N=Nc2ccc(N(C)C)cc2)c(=O)n(-c2ccccc2)n1C | 24.4% (active)
CN1CCN(C(=O)CCc2nc(-c3ccc(Cl)cc3)no2)CC1 | 7.26% (inactive)
O=C(NC(=S)Nc1cc(C(F)(F)F)ccc1N1CCOCC1)c1ccc(-c2cccc(Cl)c2)o1 | 12.2% (inactive)
Cc1ccc(C(=O)Nc2cccc3ncccc23)cc1[N+](=O)[O-] | 9.95% (inactive)
COC(=O)c1nn(-c2cccc(Cl)c2)ccc1=O | 4.96% (inactive)
Cc1ccc(NC(=S)N(CCN(C)C)Cc2cccs2)cc1C | -3.5% (inactive)
CCOC(=O)NN1C(=O)c2ccccc2NC1c1ccccc1O (stereo unspecified) | -0.209% (inactive)

From PubChem BioAssay AID2314 (National Center for Advancing Translational Sciences (NCATS), 2010)
